# Screens (PubChem BioAssay)
# Sampled rows, rich in hits. Any-hit rate of the full collection: about 9.6%.
# Lmaj promast = reduces viability of Leishmania major promastigotes; 200,000 compounds, 9% hits; resazurin fluorescence viability; AID 1063; inhibition, % at 10 µM; in the data active = inhibition above about 50%;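 note: promastigotes grown with compound for 44 hours at 28 °C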
# HCT116 bCat-KO = beta-catenin-lacking colon tumor cell growth suppression; HCT116 beta-catenin knockout viability, CellTiter-Glo, 60 h; active compounds read low; viability, % at 10 µM; 140,000 compounds, 1.5% hits;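 active = viability at or under a set limit, the compound median less 4 SD, cut at about 6% in these data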;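 note: 0% = Hyamine 1622 control at 20 µM and 100% = untreated cell control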
# Autophagy HCS = autophagy modulation, high-content screen; 190,000 compounds, 0.98% hits; calls only at 10 µM (by protocol); AID 463193; MEF GFP-LC3 puncta imaging; test concentration mostly 10 µM;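 active = percentage of spot-positive cells more than 3 SD above its plate mean, without a fluorescence outlier flag or 80% toxicity; inconclusive = no clear call, values can overlap the other calls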;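 note: spot-positive cell cutoff set from DMSO-treated cells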
# Insulin prom inh = TRM-6 insulin promoter activity inhibition. TRM-6 cells (human fetal islet line), insulin promoter-eGFP reporter, imaging; reporter expression induced with tamoxifen. inhibition, % at 2 µM. 130,000 compounds, 0.9% hits;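 active = inhibition above the mean plus 3 SD, with well images judged a real hit on visual review, cut at about 60% in these data, passing the limit was not always enough; inconclusive = inhibition over the cutoff but images rejected on review; inactive = inhibition not above the cutoff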
# PTEN del growth = PTEN-deleted cell growth suppression; HCT116 PTEN-null viability, CellTiter-Glo, 60 h; active compounds read low; viability, % at 10 µM; 140,000 compounds, 1.2% hits; AID 827;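 active = viability at or below a set limit, 4 SD under the median of all tested compounds, cut at about 3.7% in these data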;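 note: PTEN knockout HCT116 line with beta catenin targeted HCT116 as companion control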
# Insulin prom up = MIN6 insulin promoter up-regulation; MIN6 insulin promoter-GFP reporter, high-content imaging; active compounds read high; z-score at 5 µM; 190,000 compounds, 0.3% hits; AID 1625;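 active = z-score above 3 at 5 µM with at least 500 cells counted in the well; inconclusive = wells under 500 cells, flagged as cytotoxic or low count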
# The depositor's hits bear a star; i = inactive; ? = inconclusive; / = no result shown; + = active, no number.
SMILES,Lmaj promast,HCT116 bCat-KO,Autophagy HCS,Insulin prom inh,PTEN del growth,Insulin prom up
Cc1ccc(-n2c(C)cc(/C=N/NC(=O)c3ccncc3)c2C)cc1C,18,/,i,37,/,0.24
COc1ccccc1Oc1ccc(S(=O)(=O)N2CCCC2)cc1,99*,74,i,38,83,1
CCC(C)c1ccc(NC(=O)c2cccs2)cc1 (configuration not stated),1,68,i,-10,63,0.03
Cc1cc(C)n(Cc2n[nH]c(=S)n2Cc2ccccc2)n1,-5,87,i,-44,85,1.6
CCCCN1C2=C(C(=O)CC(C)(C)C2)C(c2ccccc2)C2=C1c1ccccc1C2=O (configuration not stated),84*,72,i,53,77,/
COCCCNCCCOc1ccc(C)cc1Br,99*,90,i,3,82,0.01
CCCCOc1ccc(/C(O)=C2/C(=O)C(=O)N(CCN(C)C)C2c2ccc(O)c(OC)c2)cc1 (configuration not stated),-5,95,i,/,89,0.68
FC(F)(F)c1ccc(Cl)c(N/N=C/c2ccc(N3CCOCC3)s2)c1,98*,87,i,-24,78,0.18
CNc1cc(C(F)(F)F)nc(-c2ccccn2)n1,-6,92,i,29,100,/
C=CCOC(=O)C1=C(C)Nc2nnnn2C1c1ccc(OC)cc1OC (configuration not stated),5,94,i,-3,107,0.03
O=[N+]([O-])c1cc(Cl)ccc1N1CCN(c2cccc(C(F)(F)F)c2)CC1,-4,63,i,/,56,-0.89
CC(C)(C)c1cccc(OCCCSc2ncccn2)c1,22,79,i,-51,76,0.38
COc1ccc(C(=O)NC(C(=O)N2CCc3ccccc32)C(C)C)cc1 (configuration not stated),-4,94,i,13,96,-0.41
COc1ccc(/C(C)=N\NC(=O)c2ccc3c(c2)OCO3)cc1OC,2,/,i,40,/,/
CCOc1ccccc1CN1CCN(Cc2csc(C(C)=O)c2)CC1CCO (configuration not stated),73*,/,i,/,/,1.3
CN(C)NC(=O)c1ccsc1NC(=O)c1ccc(S(=O)(=O)N2CCCC2)cc1,/,/,/,/,/,-0.41
O=C(Nc1ccc(F)cc1)NC1(C(=O)NCc2ccco2)CCCCC1,82*,99,i,/,98,0.81
CN(C)CC1CCCCC1OC(=O)c1ccc(Br)cc1 (configuration not stated),74*,/,i,-27,/,-1.2
CC1(C)CC(=O)C2=C(C1)Nc1cc3c(cc1C2c1ccc2c(c1)OCO2)OCO3 (configuration not stated),99*,73,i,/,73,0.34
Cc1ccc(/C=N/N2CCN(Cc3ccc(Cl)cc3)CC2)o1,52*,100,i,-3,95,/
Cc1cc2cc(C(c3nnnn3C3CCCC3)N(Cc3cccnc3)Cc3ccco3)c(=O)[nH]c2cc1C (configuration not stated),50,57,i,13,47,0.09
COc1cc(-c2nnc(CSc3nnc(N)s3)o2)cc(OC)c1OC,0,92,i,9,93,-0.13
CC(=O)NNC(=S)NC(=O)c1ccc(C)cc1,10,/,i,29,/,-0.26
COc1cccc(/C=N/NC(=O)CCNc2n[nH]c(=O)[nH]c2=O)c1OC,5,/,i,-65,/,0.08
Cc1nc(-c2cccc(Cl)c2)n[nH]1,/,/,/,/,/,0.11
SMILES,Lmaj promast,HCT116 bCat-KO,Autophagy HCS,Insulin prom inh,PTEN del growth,Insulin prom up
COc1ccccc1-c1cc(C(F)(F)F)nc(S(=O)(=O)CCCC(=O)NC(C)C)n1,89*,6.0*,i,/,4,-0.19
CCOC(=O)C(=O)Nc1ccc(S(=O)(=O)N2CCOCC2)cc1OC,-4,100,i,-40,95,-0.38
Cc1ccccc1C(=O)NC1CC2CCC(C1)N2Cc1ccccc1 (configuration not stated),86*,/,i,-22,/,-0.76
Cc1ccc(S(=O)(=O)N(c2cccc(C(F)(F)F)c2)C2C=CS(=O)(=O)C2)cc1 (configuration not stated),29,61,i,-17,74,1.1
COc1cc(C(=O)NCC2CCCO2)ccc1OCc1c(C)noc1C (configuration not stated),-3,98,i,-8,89,0.61
Cc1cccc(CS(=O)(=O)c2nnc([C@H](Cc3ccccc3)NC(=O)OC(C)(C)C)o2)c1,1,1.4*,i,31,1.4*,-0.9
COCCNC(=O)/C(C#N)=c1\s/c(=C\c2ccccc2OC(F)F)c(=O)n1Cc1ccccc1,-6,/,+,/,/,0.49
C/C(=C\C(=O)c1ccncc1)Nc1ccccc1O,57*,56,i,-88,40,/
CC(=O)N(NC(=O)c1ccccc1Cl)C1CC(=O)N(c2ccc(C)cc2)C1=O (configuration not stated),-5,91,i,/,94,-0.08
CC(C)c1nnc(NC(=O)c2cc3cc(Br)ccc3oc2=O)s1,/,/,/,/,/,0.41
CC(/C=N\Nc1nnc2c(n1)[nH]c1c(C)cccc12)=C\c1ccco1,6,2.1*,i,4,2.4*,-0.15
Cc1cc(C)cc(-n2c(N)c(C(=O)Nc3c(C)n(C)n(-c4ccccc4)c3=O)c3nc4ccccc4nc32)c1,76*,28,i,14,17,-0.52
CCCN(CCC)Cc1cc2ccccc2c2c1COC2,7,84,i,8,89,0.7
CCN(CC)c1ccc(N=Nc2nn(C)c(C)c2[N+](=O)[O-])cc1,53*,89,i,-28,87,-1
COc1ccccc1-c1cc(C(F)(F)F)nc(S(C)(=O)=O)n1,27,2.6*,i,9,38,0.39
CCN(CC)CC#CCC(OC)(c1ccccc1)c1ccccc1,55*,/,i,/,/,-0.71
Cn1c(C(=O)NC2CCCCC2)cc2c(=O)n(C)c3ccccc3c21,5,3.4*,i,/,19,-1.4
N=c1n(CC(=O)O)c2ccccc2n1Cc1ccccc1Cl,-1,104,i,-3,103,0.52
COC(=O)Cc1c(O)ccn(Cc2ccc3c(c2)OCO3)c1=O,-6,/,i,-15,/,0.71
O=C(CN1CCN(Cc2ccccc2)CC1)Nc1ccc(S(=O)(=O)N2CCOCC2)cc1,-5,91,i,-6,93,-0.17
COc1ccc(/C=N/NC(=O)c2cnccn2)cc1O,-7,93,i,/,99,0.15
COc1cccc(CN2CCN(C3CCN(c4cccc(C)c4C)CC3)CC2CCO)c1 (configuration not stated),92*,/,i,/,/,-8.4
Cn1c(=O)[nH]c(=O)c2c1nc(CN1CCOCC1)n2Cc1ccccc1,13,115,i,9,108,/
Cc1ccc(NC(=O)[C@@H](NC(=O)c2cccc(S(=O)(=O)N3CCOCC3)c2)C(C)C)cc1C,76*,51,i,14,30,-0.25
